# In PubChem BioAssay (EPA / NIEHS):
# Active and inactive are the calls of the source. Rule for the calls: active = hit-call score of the fitted dose curve at least 0.9, where 1 is the maximum; inactive = score below 0.9.
# Assay: Tanguay_ZF_120hpf_TCHR: Oregon State University Tanguay Lab 120 Hour Post-fertilization zebrafish Assay for Touch Responsive (AID 2284403)
# Experimental: Tanguay_ZF_120hpf is a whole embryo, multiplexed endpoint assay using zebrafish larvae exposed for 120 hours post fertilization on a 96-well plate.Tanguay_ZF_120hpf_TCHR is one of one assay component(s) measured or calculated from the Tanguay_ZF_120hpf assay. It is designed to make measurements of zebrafish development as detected with brightfield microscopy of developing zebrafish embryos.Data from the assay component Tanguay_ZF_120hpf_TCHR was analyzed into 1 assay endpoints. This assay endpoint, Tanguay_ZF_120hpf_TCHR, was analyzed in the positive analysis fitting direction relative to DMSO as the negative control and baseline of activity. Using a type of morphology reporter, gain-of-signal activity can be used to understand changes in developmentals as they relate to the whole embryo. To generalize the intended target to other relatable targets, this assay endpoint is annotated to the zebrafish development intended target family, where the subfamily is embryonic functional response.
# Zebrafish husbandry: Tropical 5D wild-type adult zebrafish were housed in at an approximate density of 1000 per 100 gallon tank at the Sinnhuber Aquatic Research Laboratory, Oregon State University, Corvallis, OR. Each tank was kept at standard laboratory conditions of 28C on a 14-h light/10-h dark photoperiod in fish water consisting of reverse osmosis water supplemented with a commercially available salt (Instant Ocean). Spawning funnels were placed into the tanks the night prior, and embryos were collected and staged. To increase bioavailability, the chorion was enzymatically removed using pronase (63.6mg/ml, >/= 3.5U/mg, Sigma-Aldrich: P5147) at 4 hours post fertilization (hpf) using a custom automated dechorionator.Chemical exposures: Six hpf dechorionated embryos were placed 1 embryo per well in a 96-well plate prefilled with 90 ul of EM using automated embryo placement systems (AEPS). Ten microliters of each row of dilution plate 2 was added to 2 exposure plates. The final DMSO concentration used was 0.64% (vol/vol). Thirty-two embryos were also exposed to 5uM trimethyltin chloride (positive control). Plates were sealed to prevent evaporation and foil covered to reduce light exposure and kept in a 28C incubator. Embryos were statically exposed until 120 hpf. At 24 hpf, embryos were assessed for photomotor response using a custom photomotor response analysis tool (PRAT) and for developmental toxicity endpoints (MO24: mortality at 24 hpf, DP: developmental progression, SM: spontaneous movement, and NC: notochord distortion). At 120 hpf, locomotor activity was measured using Viewpoint Zebralab and assessed for 13 endpoints. Zebrafish acquisition and analysis program (ZAAP), a custom program designed to inventory, acquire, and manage zebrafish data, was used to collect developmental endpoints as either present or absent (i.e., binary responses were recorded). If mortality occurred for an embryo (at either 24 or 120 hpf), the non-mortality endpoints were not measured.
Compound,outcome,AC50
O=C(O)C=C(C(F)(F)F)C(F)(F)F,inactive,
FC(F)(F)C(F)(F)C(F)(F)C(F)(F)C(F)(F)C(F)(F)C(F)(F)Br,inactive,
N=C(N)C(F)(F)C(F)(F)C(F)(F)C(F)(F)C(F)(F)C(F)(F)C(F)(F)F,inactive,
CCO[Si](CCC(F)(F)C(F)(F)C(F)(F)C(F)(F)C(F)(F)C(F)(F)F)(OCC)OCC,inactive,
O=C(O)C(F)(F)C(F)(F)C(F)(F)C(F)(F)C(F)(F)C(F)(F)C(F)(F)C(F)(F)Cl,,37.2 µM (active)
OCC(F)(F)C(F)(F)C(F)(F)C(F)(F)C(F)(F)C(F)(F)F,inactive,
FC(F)(F)C(F)(F)C(F)(F)C(F)(F)C(F)(F)C(F)(F)C(F)(F)C(F)(F)F,inactive,
O=C(O)C(F)(OC(F)(F)C(F)(OC(F)(F)C(F)(OC(F)(F)C(F)(F)C(F)(F)F)C(F)(F)F)C(F)(F)F)C(F)(F)F (stereo not given),inactive,
COC(=O)CCC(F)(F)C(F)(F)C(F)(F)C(F)(F)F,inactive,
C=CC(=O)OCC(F)(F)C(F)(F)C(F)(F)C(F)(F)C(F)(F)C(F)(F)C(F)(F)F,inactive,
O=C(CC(=O)C(F)(F)C(F)(F)F)C(F)(F)F,inactive,
FC(F)(F)C(F)(F)C(F)(F)C(F)(F)C(F)(F)C(F)(F)C(F)(F)C(F)(F)CCS,inactive,
O=S(=O)(OCCOC(F)(F)F)C(F)(F)F,inactive,
O=S(=O)(O)C(F)(F)C(F)(F)C(F)(F)C(F)(F)C(F)(F)C(F)(F)C(F)(F)F,,43.2 µM (active)
OCCCC(F)(F)C(F)(F)C(F)(F)C(F)(F)C(F)(F)C(F)(F)C(F)(F)F,inactive,
FC(F)(F)C(F)(F)C(F)(F)C(F)(F)C(F)(F)C(F)(F)CC1CO1 (stereo not given),inactive,
CC(C)(C)C(=O)CC(=O)C(F)(F)C(F)(F)C(F)(F)F,inactive,
O=C(O)C(F)(F)C(F)(F)C(F)(F)C(F)(F)C(F)(F)C(F)(F)C(F)(F)C(F)(F)C(F)(F)C(F)(F)C(F)(F)C(F)(F)F,inactive,
O=C(O)C(F)(F)C(F)(F)C(F)(F)F,inactive,
O=C(O)C(F)(F)C(F)(F)C(F)F,inactive,

Compound,outcome,AC50
FC(F)(F)C(F)(F)C(F)(F)C(F)(F)C(F)(F)C(F)(F)C(F)(F)I,inactive,
FC(F)(F)C(F)(F)C(F)(F)N(C(F)(F)C(F)(F)C(F)(F)F)C(F)(F)C(F)(F)C(F)(F)F,inactive,
O=C(O)C(F)(F)C(F)(F)F,inactive,
O=C(O)C(F)(F)C(F)(F)C(F)(F)C(F)(F)F,inactive,
FC(F)(F)C(F)(F)C(F)(F)C(F)(F)C(F)(F)CCI,inactive,
NC(=O)C(F)(F)C(F)(F)C(F)(F)C(F)(F)F,inactive,
Cc1ccc(S(=O)(=O)OCC(F)(F)C(F)(F)C(F)(F)C(F)(F)C(F)(F)C(F)F)cc1,inactive,
CCCCCCCCC(F)(F)C(F)(F)C(F)(F)C(F)(F)C(F)(F)C(F)(F)F,inactive,
OCC(F)(F)C(F)(F)C(F)(F)C(F)(F)C(F)(F)C(F)F,inactive,
FC1CC(F)(F)C(F)(F)C1(F)F (stereo not given),inactive,
OCC(F)(F)C(F)(F)C(F)(F)C(F)F,inactive,
C=CC(F)(F)C(F)(F)C(F)(F)C(F)(F)C(F)(F)C(F)(F)C(F)(F)C(F)(F)F,inactive,
C=C(C)C(=O)OCCC(F)(F)C(F)(F)C(F)(F)C(F)(F)C(F)(C(F)(F)F)C(F)(F)F,inactive,
FC(F)(F)C(F)(F)CNCC(F)(F)C(F)(F)F,inactive,
O=S(=O)(OCC(F)F)C(F)(F)F,inactive,
O=C(O)C(F)(F)C(F)(F)C(F)(F)C(F)(F)C(F)(F)C(F)(F)C(F)(F)C(F)(F)C(F)(F)C(F)F,inactive,
O=P(O)(O)OCCC(F)(F)C(F)(F)C(F)(F)C(F)(F)C(F)(F)C(F)(F)F,inactive,
FC(F)(F)C(F)(F)C(F)(F)CI,inactive,
O=C(O)C(F)(OC(F)(F)C(F)(OC(F)(F)C(F)(F)C(F)(F)F)C(F)(F)F)C(F)(F)F (stereo not given),inactive,
C=C(C)C(=O)OCC(F)(F)C(F)(F)C(F)(F)C(F)(F)C(F)(F)C(F)(F)C(F)(F)F,inactive,
